Structures are written as SMILES. Hit rate of the full screen: of about 64,000 compounds, about 2,200 (3.4%) were called active.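 How the source made its calls: active means calcium fluorescence response, raw or row-and-column corrected B-score, differing from the plate sample mean either way at a set confidence level, mostly lower; inactive means the rest.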 For the sample, actives were picked, then their nearest neighbours and some compounds at random.

The experiment deals with Muscarinic acetylcholine receptor M1 (Rattus norvegicus) (UniProt P08482). Put plainly: antagonists of rat M1 muscarinic receptor (AID 628). Conditions: CHO-M1 cells, Fluo-4 calcium, ACh EC80 antagonist mode; at 10 µM; hits give low values.
Muscarinic acetylcholine receptor M1 (Rattus norvegicus), sequence (P08482 whole entry, looked up): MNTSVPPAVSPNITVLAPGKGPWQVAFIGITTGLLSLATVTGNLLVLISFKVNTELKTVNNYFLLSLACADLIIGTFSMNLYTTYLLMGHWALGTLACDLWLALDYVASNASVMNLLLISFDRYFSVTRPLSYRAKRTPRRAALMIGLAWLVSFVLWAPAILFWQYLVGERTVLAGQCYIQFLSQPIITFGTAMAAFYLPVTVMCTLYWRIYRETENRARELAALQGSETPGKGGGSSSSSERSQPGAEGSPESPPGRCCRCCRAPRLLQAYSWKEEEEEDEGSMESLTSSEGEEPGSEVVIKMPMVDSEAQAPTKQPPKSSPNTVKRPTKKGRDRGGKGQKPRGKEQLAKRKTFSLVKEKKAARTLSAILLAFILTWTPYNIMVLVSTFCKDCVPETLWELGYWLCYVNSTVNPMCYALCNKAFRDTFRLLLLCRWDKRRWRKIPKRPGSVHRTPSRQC
Regarding `CC(=O)N1CCN(c2cccc(C)c2C)CC1`, the B-score is 0.482 (inactive).

Consider `CC(=O)c1c(N2CCOCC2)nc(=S)n(-c2cc(C)ccc2C)c1C`, for which the B-score was -0.429 (inactive).

`CN(CC(=O)NC1CCCCC1)S(=O)(=O)c1ccc(Br)s1`: the B-score was -1.64 (inactive).

Consider `CCOC(=O)Cn1c(N)c(C(=O)OC)sc1=S`, for which the B-score was 0.106 (inactive).

With `Cc1cc(C)c2nc(SCCC#N)nc(C)c2c1`, the B-score is -0.0173 (inactive).

As to `Cc1nc(NCCN)c(C#N)c2c1COC(C)(C)C2`, the B-score is 0.614 (inactive).

For `COc1cccc(-c2cc3nc4c(c(N5CCC6(CC5)OCCO6)n3n2)CCCC4)c1`, the B-score is -0.0679 (inactive).

`CCOC(=O)C1=C(CC)Nc2ccccc2N=C1NC(=O)c1cccc(S(=O)(=O)N2CCCC2)c1`: the B-score was -3.22 (active).

Regarding `C1=C(N2CCOCC2)/C(=C/c2nc3ccccc3[nH]2)CC1`, the B-score was 0.998 (inactive).

Turning to `CCOC(=O)C1CCN(C(=O)C2CCN(S(=O)(=O)N3CCCC3)CC2)CC1`, the B-score was -0.822 (inactive).

Regarding `CN(C)S(=O)(=O)c1ccc(Oc2ccc(S(=O)(=O)N(C)C)cc2)cc1`, the B-score is -0.154 (inactive).

In the case of `COc1ccc2oc(=O)c(C(=O)N3CCN(c4ccccc4F)CC3)cc2c1`, the B-score was 0.203 (inactive).

For `CCOC(=O)N1CCN(C(=O)C2CC(c3ccc(F)cc3)=NO2)CC1` (stereo not given), the B-score is 1.56 (inactive).

As for `C/C(CC(O)(/C=N/O)c1ccccc1)=N\O` (stereo not given), the B-score is 0.581 (inactive).

Consider `CC(C)(CSc1nncn1/N=C/c1ccco1)NS(=O)(=O)c1ccc(Cl)cc1`, for which the B-score is -0.0125 (inactive).

On to `COc1ccc(CCNc2ncnc3nc[nH]c23)cc1OC`, for which the B-score is -0.37 (inactive).

Consider `COCCN(C(=O)CCC(=O)Nc1ccccn1)C(C(=O)NCCC(C)C)c1ccc(OC)cc1` (stereo not given), for which the B-score was -2.46 (active).

Turning to `CCCCCCOC(=O)NCC(O)c1ccccc1` (stereo not given), the B-score was 0.126 (inactive).

As to `Cc1c(C(=O)Nc2ccccc2Cl)oc2ccc(S(=O)(=O)N3CCC4(CC3)OCCO4)cc12`, the B-score was 2.7 (active).

For the molecule `COc1ccccc1N=C1SC(C)CN1C(=O)C1CCC1` (stereo not given), the B-score was 0.0033 (inactive).

The values are drawn from PubChem BioAssay AID628 (Vanderbilt High Throughput Screening Facility, 2007).
